From PubChem
This is a sample that favours compounds with a hit; in the whole collection about 9.2% have one here.
Rab9 prom act = activates the Rab9 promoter | Potency, µM (titrated, usually from 9.22 µM), inactives show top-dose activation, negative = inhibition, most hits filed as activators | Huh7 Rab9 promoter-luciferase reporter, luminescence, 24 h | 2.8% of 320,000 active; further: % of control where 0% means no effect; nearly all actives have a fitted effect of over 60% in size
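Huh7 cells stably carrying a Rab9 promoter-luciferase reporter, 1500 cells per well in OP-MEM I with 10% FBS, treated with compound 24 hours at 37C. Luciferase activity read by luminescence after 10 minutes with Amplite reagent.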
FLuc counter = inhibits or activates purified firefly luciferase, miR-21 counter-screen. Potency, µM (top dose mostly 57.5 µM), for the others: at the top dose activity change, negative = inhibition, most hits filed as inhibitors. P08659. 6.9% of 360,000 active. purified FLuc, Km substrates, luminescence inhibition;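 further: plate controls were vehicle for no effect and reference inhibitor for full effect; nearly all actives have a fitted effect of over 55% in size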
Target sequence (P08659 whole entry, looked up): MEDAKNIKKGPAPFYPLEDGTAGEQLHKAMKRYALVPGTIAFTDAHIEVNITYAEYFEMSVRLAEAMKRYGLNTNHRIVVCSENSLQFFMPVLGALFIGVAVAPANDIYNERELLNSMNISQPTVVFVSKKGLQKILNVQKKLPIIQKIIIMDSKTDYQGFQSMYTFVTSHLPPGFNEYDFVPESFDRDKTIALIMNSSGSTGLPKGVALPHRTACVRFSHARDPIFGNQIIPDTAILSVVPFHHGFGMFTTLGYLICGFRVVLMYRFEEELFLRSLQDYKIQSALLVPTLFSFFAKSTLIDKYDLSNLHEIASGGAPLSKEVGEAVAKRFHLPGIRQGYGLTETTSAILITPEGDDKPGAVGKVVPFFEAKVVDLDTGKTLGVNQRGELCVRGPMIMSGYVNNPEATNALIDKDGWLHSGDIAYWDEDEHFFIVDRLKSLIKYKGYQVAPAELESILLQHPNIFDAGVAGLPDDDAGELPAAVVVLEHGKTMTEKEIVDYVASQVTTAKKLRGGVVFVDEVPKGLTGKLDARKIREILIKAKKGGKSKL
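Purified P. pyralis luciferase (10nM final) with 10uM D-luciferin and 10uM ATP (Km levels) in 50mM Tris acetate pH 7.5, 10mM Mg acetate, 0.01% Tween-20, 0.05% BSA; qHTS 6-point titration, ~60 µM downward; luminescence read.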
ELG1 genotox = induces genotoxicity in HEK293T cells with luciferase-tagged ELG1 | 1.3% of 330,000 active | HEK293T ELG1-luciferase reporter, luminescence, 16 h | Potency, µM (top dose mostly 46 µM), without a hit: at the top dose activity change, positive = activation, actives largely listed as activators | AID 504466; further: % of control where 0% means no effect; nearly all actives have a fitted effect of over 60% in size
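Luminescence read-out: rising ELG1-luciferase signal, reflecting elevated ELG1 protein under genetic stress, flags genotoxic compounds. Cells were treated for 16 hr at 37 °C before ONE-Glo detection.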
SMN2 splice enh = SMN2 splice variant enhancement; 2.8% of 210,000 active; Potency, µM (series often up to 46.1 µM), for inactives: top-dose activity change, positive = activation, usual class: activators; HEK293 SMN2-luciferase splicing reporter, luminescence, 30-36 h; further: % of control where 0% means no effect; nearly all actives have a fitted effect of over 55% in size
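HEK293 cells carry an SMN2 […]–luciferase reporter in which exon 7 inclusion puts luciferase in frame. Cells were plated 10-12 h before compound addition, then incubated 30-36 h at 37C. ONE-Glo luminescence was read; sodium butyrate at 4.5 mM final served as control.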
ELG1 DNA repair = blocks ELG1-dependent DNA repair in HEK293T cells | HEK293T ELG1-luciferase reporter, luminescence, 16 h; DNA damage induced by 5-fluorouridine | Potency, µM (series often up to 46.1 µM), without a hit: at the highest dose activity change, negative = inhibition, hits mostly inhibitors | 2.3% of 330,000 active; further: on the % scale 0 is the no-effect control and ±100 the full control effect; nearly all actives have a fitted effect of over 55% in size
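Cells (2,000 per well) received 5-fluorouridine plus test compound or DMSO and were incubated 16 hr at 37 °C, 5% CO2. Luciferase activity was read by luminescence 30 min after ONE-Glo addition; signal suppression marked inhibition of damage-induced ELG1 function.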
NPC1 prom act = NPC1 promoter activation | Huh7 NPC1 promoter luciferase reporter, 24 h | Potency, µM (top dose mostly 9.22 µM), for the others: top-dose activation, hits mostly activators | 2.4% of 320,000 active; further: % of control where 0% means no effect; nearly all actives have a fitted effect of over 60% in size
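Huh7 cells stably carrying NPC1 promoter–luciferase, plated in Opti-MEM with 10% FBS for 2 h, were exposed to compound in DMSO for 24 h at 37 °C; luciferase reagent was added for 10 min and luminescence read.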
The depositor's hits bear a star; ? = inconclusive; · = not tested or not shown; [ ] = dose if it differs, or a comment. The call rests on the fitted dose curve; in most records, active means well fitted curve in the direction sought with a large enough effect; inconclusive means small, poorly fitted or top-dose-only effect, or another doubt; inactive means no such curve, though single readings can be large; an effect the other way counts as inactive or inconclusive. Potency means the concentration at half of the fitted maximal effect.

SMILES	Rab9 prom act	FLuc counter	ELG1 genotox	SMN2 splice enh	ELG1 DNA repair	NPC1 prom act
CCC1=C2CC[C@H]3C(=O)NC(=O)[C@H]3[C@H]2[C@@]2(Cc3ccccc3)C(=NCC3CC3)OC(=O)N2C1=O	·	·	·	-14%	·	·
Cc1ccccc1C(=O)Nc1nc2c(s1)CC(C(C)(C)C)CC2 (stereo unspecified)	·	6µM*	·	·	·	·
Cc1c(Cl)cccc1NC(=O)c1ccc2nc(C(C)C)oc2c1	·	-1%	·	·	·	·
O=C(O)CSCc1cn2cc(Cl)ccc2n1	-5%	-18%	-5%	18%	7%	-2%
Cc1ccc(CNc2ccc(N3CCOCC3)cc2)cc1	2.8µM*	8.5µM*	?	·	?	4µM*
O=[N+]([O-])c1ccc(/C=N/N2CCCCC2)cc1	29%[1.84 µM]	9.5µM*	?	·	?	2.5µM*
COc1cccc(NC(=O)CSc2nc3n[nH]c(C)c3c(=N)n2-c2cccc(OC)c2)c1	-1%	2%	-7%	13%	?	1%
COc1ccc(C)cc1NC(=O)Cn1nc(N2CCN(c3ccccc3OC)CC2)ccc1=O	·	-5%	·	·	·	·
CN1CCN(C(=O)c2c(NC(=O)c3ccco3)sc3c2CCC(C(C)(C)C)C3)CC1 (stereo unspecified)	5%	-6%	0%	-16%	3%	2%
CCOC(=O)c1sc(NC(=O)Nc2ccc(F)cc2)nc1C	1.3µM*	1.5µM*	?	1.3µM*	?	1.6µM*
COc1ccc(C(=O)NCCc2nnc3ccc(SCC(=O)NCc4ccccc4)nn23)cc1	13%	?	-1%	·	?	?
COCc1c(C#N)c(NCc2cc(OC)c(OC)c(OC)c2)nc(C)c1[N+](=O)[O-]	-24%	-2%	-4%	·	16µM*	-12%
CCOc1ccc(-c2cc(C(=O)N3CCN(c4ccc(C)cc4)C(C)C3)c3ccccc3n2)cc1 (stereo unspecified)	·	4.8µM*	·	·	·	·
O=Cc1ccc(OCC(=O)N2CCOCC2)cc1	1%	-3%	1%	·	11%	-3%
Cc1cc(=O)n2[nH]c(-c3ccc(F)cc3)cc2n1	?	17µM*	?	25%	?	?
O=C(CSc1nnc(NC(=O)c2ccccc2F)s1)NC1CC1	?	15µM*	23%	·	?	?
COCC(C)NCc1ccccc1C (stereo unspecified)	23%	-1%	-6%	24%	7%	5%
Cc1nc(C)c(-c2ccc(SCc3ccccc3C)nn2)s1	25%	13µM*	10%	·	?	19%
Cc1ccc(Sc2ccc(N3CCCC(C(=O)Nc4ccc(F)cc4)C3)nn2)cc1 (stereo unspecified)	·	-16%	·	-2%	·	·
C/C(=N/NC(=O)c1ccncc1)c1ccccc1Cl	·	·	·	0%[9.22 µM]	·	·
O=C(Nc1ccccc1C(F)(F)F)c1cc(-c2ccc3c(c2)OCCO3)on1	·	0.38µM*	·	·	·	·
CN(C)c1ccc(N=C/C=C2/N(C)c3ccccc3C2(C)C)cc1	20%	15µM*	4%	-6%	?	12%
CC(C)[C@H](NC(=O)c1ccc([N+](=O)[O-])cc1Cl)C(=O)N1CCN(C/C=C/c2ccccc2)CC1	·	·	-6%	·	13µM*	·
Nc1nc2ccccc2cc1-c1cccs1	?	11µM*	?	·	?	4.5µM*
CC(C)NC(=O)c1[nH]nc2c1CCc1ccccc1-2	3.5µM*	19µM*	?	·	?	?
